Source: article PMC4336329 (PLoS ONE, 2015)
The whole screen tested about 310,000 compounds, of which about 14,000 (4.5%) showed an effect of 50% or more. The effect is printed as a negative number. The entries come from a sample that favours strong results as a whole.

These compounds were tested against human ether-à-go-go-related gene (hERG) potassium channel (human, UniProt Q12809) (assay: primary screen, population patch clamp on CHO cells stably expressing hERG; higher = less effect of the substance).
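Further: peak tail current of the secondary pulse compared with the same well before compound.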

Sequence of human ether-à-go-go-related gene (hERG) potassium channel (Q12809 whole entry, looked up): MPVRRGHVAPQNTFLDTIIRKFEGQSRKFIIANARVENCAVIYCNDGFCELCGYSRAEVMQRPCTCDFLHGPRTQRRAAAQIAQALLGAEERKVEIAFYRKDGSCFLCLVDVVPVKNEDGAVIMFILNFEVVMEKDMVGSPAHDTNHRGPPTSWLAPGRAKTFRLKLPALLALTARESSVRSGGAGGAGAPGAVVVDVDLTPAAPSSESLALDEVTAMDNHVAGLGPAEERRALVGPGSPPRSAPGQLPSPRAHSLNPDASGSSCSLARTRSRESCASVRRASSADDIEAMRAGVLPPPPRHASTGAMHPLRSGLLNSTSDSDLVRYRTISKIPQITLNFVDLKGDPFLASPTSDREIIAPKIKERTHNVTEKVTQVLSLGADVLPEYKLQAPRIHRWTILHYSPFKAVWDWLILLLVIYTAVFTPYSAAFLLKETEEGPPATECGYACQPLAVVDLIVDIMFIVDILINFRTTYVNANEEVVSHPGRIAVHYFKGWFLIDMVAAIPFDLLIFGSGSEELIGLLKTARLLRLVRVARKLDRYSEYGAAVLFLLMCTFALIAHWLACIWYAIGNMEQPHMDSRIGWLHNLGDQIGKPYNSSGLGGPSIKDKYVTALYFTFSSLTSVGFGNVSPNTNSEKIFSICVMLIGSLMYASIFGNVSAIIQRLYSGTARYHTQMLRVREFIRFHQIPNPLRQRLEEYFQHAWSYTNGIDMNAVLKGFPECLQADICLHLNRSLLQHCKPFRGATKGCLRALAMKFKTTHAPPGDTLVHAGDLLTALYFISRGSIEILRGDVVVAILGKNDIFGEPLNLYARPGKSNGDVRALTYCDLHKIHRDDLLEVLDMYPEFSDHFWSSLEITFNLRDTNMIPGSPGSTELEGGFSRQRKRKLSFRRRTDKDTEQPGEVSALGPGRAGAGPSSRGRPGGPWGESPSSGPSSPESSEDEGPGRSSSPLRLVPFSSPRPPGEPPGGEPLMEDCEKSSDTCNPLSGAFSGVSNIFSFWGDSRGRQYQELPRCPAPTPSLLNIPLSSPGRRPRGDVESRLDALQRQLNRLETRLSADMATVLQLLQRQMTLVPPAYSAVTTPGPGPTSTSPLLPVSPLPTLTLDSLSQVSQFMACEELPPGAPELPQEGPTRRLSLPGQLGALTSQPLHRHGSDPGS

SMILES	hERG current change (%, negative = inhibition) at 10uM [%]
C=CCn1c(SCC(=O)Nc2ccc(C(=O)OCC)cc2)nnc1-c1cccs1	16.7
CCN1CCN(CCCNC(=O)C(=O)c2c(C)[nH]c3ccccc23)CC1	3.67
CC(=O)c1ccc(NC(=S)N2CCCC(CO)C2)cc1 (stereo not drawn)	5.17
COc1cccc(-c2nc(C(=O)NCC3CCCO3)cc3c2[nH]c2ccccc23)c1 (stereo not drawn)	-26.4
O=C(Cn1c2c(c(=O)n3ncnc13)CCC2)N/N=C/c1cccs1	0.665
COc1cccc(NC(=O)N2CCC(n3nnc4ccccc43)CC2)c1	-18.8
Cc1ccc(Nc2nc(Oc3ccc(OCc4ccccc4)nn3)nc(N3CCOCC3)n2)cc1	3.53
O=C(N/C=N/O)C(c1ccccc1)c1ncc(C(F)(F)F)cc1Cl (stereo not drawn)	3.35
Cc1nc2sccn2c(=O)c1CCN1CCC(=C(c2ccccc2)c2ccc(F)cc2)CC1	-78
COc1ccc2c(c1)[nH]c1c(Cl)ncnc12	3.14
Cn1cccc1Cc1nnc(SCC(=O)Nc2ccccc2F)n1-c1ccc(F)cc1	-17.4
O=C(Nc1ccc(NC(=O)c2cccs2)c(Cl)c1)c1ccco1	-39.4
c1ccc2c(c1)SCc1nnc(-c3ccncc3)n1-2	-2.6
CN1CCN(c2cn[nH]c(=O)c2Cl)CC1	15.4
CC(=O)N1CCOc2ccc(S(=O)(=O)N3CCC(C)CC3)cc21	6.53
CSCCC(=O)N(C)CC1CCN(CCc2cccc(C(F)(F)F)c2)CC1	-64.3
O=C(CNC1CCCCC1)Nc1ccc(S(=O)(=O)N2CCCCC2)cc1	2.13
COC(=O)CCCNC(=O)CC1C(=O)NCCN1Cc1ccoc1 (stereo not drawn)	22.1
O=C(NCCc1ccc(Cl)cc1)C1CCN(S(=O)(=O)N2CCCC2)CC1	-52.3
CC(Sc1nc(N)cc(=O)[nH]1)C(=O)Nc1sc2c(c1C#N)CCCC2 (stereo not drawn)	1.55
COC(=O)c1cc(C(=O)N2CCN(C(=O)c3ccco3)CC2)cc([N+](=O)[O-])c1	-66.7
S=C(N/N=C/c1ccc2ncccc2c1)Nc1ccccc1	63.6
COc1ccccc1CNC(=O)COc1ccc(C)nc1[N+](=O)[O-]	18.3

SMILES	hERG current change (%, negative = inhibition) at 10uM [%]
O=C(NCc1cccnc1)c1cc(Sc2ccc(F)cc2F)nc2ccccc12	-55.3
CN(C)c1ccc(NC(=O)CSc2nnc(-c3ccco3)c(-c3ccco3)n2)cc1	6.58
COc1ccc(CNC(=O)CN(c2cccc(OC)c2)S(C)(=O)=O)cc1	2.47
O=c1c2cc([N+](=O)[O-])cc([N+](=O)[O-])c2[nH]n1-c1ccccc1	17.2
CCC(=O)N1N=C(c2ccccc2)CC1c1ccccc1 (stereo not drawn)	2.71
Cc1ccc(/C(O)=C2/C(=O)C(=O)N(CCN3CCOCC3)C2c2cccs2)cc1 (stereo not drawn)	8.67
COc1ccc(-c2csc(-c3ccccc3)n2)c(OC)c1	29.1
Cc1ccc(CN(CC(=O)NCc2ccc3c(c2)OCO3)C(=O)c2csnn2)cc1	-50.5
CCn1cc(C(=O)NCc2ccco2)c(=O)c2cc(S(=O)(=O)N3CCC(C)CC3)ccc21	-36.5
O=C(Nc1nc(-c2ccc(F)cc2)cs1)c1cnccn1	-0.514
C=CCOc1ccc(/C=C/C(=O)OCC(=O)NCCc2ccccc2)cc1	8.61
CCc1nn(CCCC(=O)N2CCc3ccccc3C2)c(=O)c2cc3occc3n12	-29
O=C(O)C1(c2ccccc2)CCN(S(=O)(=O)c2ccc(F)c(F)c2)CC1	2.44
CCOC(=O)c1sc(SCC(=O)Nc2ccc(N(C)C)cc2)nc1N	-13
CC(Oc1cccc(Cl)c1)C(=O)Nc1ccncc1 (stereo not drawn)	3.81
CCOC(=O)C1(CCOc2ccccc2)CCN(Cc2ccc(OC)cc2)CC1	-75.1
COc1cc(-c2nc(CN3CCN(CC(C)C)C(=O)[C@@H]3C)c(C)o2)ccc1F	-14.2
COc1ccccc1CC(=O)NC1CCN(Cc2ccccc2)CC1	1.52
CCOc1ccccc1NC(=O)Nc1ccc(OC)nc1	14.7
O=C(NC(=S)N1CCN(c2ccc(Cl)cc2[N+](=O)[O-])CC1)c1cccs1	-30
Cc1cc(C)c(C)c(S(=O)(=O)N[C@@H](C)C(=O)OCc2cc(=O)n3cc(Br)ccc3n2)c1C	-47
CCCCc1cc(=O)oc2cc(C)cc(OCC(=O)NCc3ccncc3)c12	-84.1
CCOC(=O)Cn1c(-c2ccc(OC)cc2)c(-c2ccc(OC)cc2)nnc1=O	9.79

SMILES	hERG current change (%, negative = inhibition) at 10uM [%]
C/C(CC(=O)NC(C)(C)C)=N\NC(N)=S	20
CCOC(=O)c1c(NC(=O)c2cccs2)sc(CC)c1-c1cccs1	-11
CC(C)c1ccc(/C=C2\SC(=S)N(CCC(=O)N3CCCCC3CCO)C2=O)cc1 (stereo not drawn)	20.3
COc1ccccc1NC(=O)C1CCCCN1S(=O)(=O)c1ccc(F)cc1 (stereo not drawn)	-27.9
COc1cc(C(CCN2CCN(c3ccccc3)CC2)c2c(OC)cc(OC)c3c(C)cc(=O)oc23)cc(OC)c1OC (stereo not drawn)	-6.01
CCOc1ccc(CN2CCN(Cc3cccc4c3OCO4)CC2CCO)cc1 (stereo not drawn)	-77.4
N#Cc1cccc(C(=O)OCC(=O)N2CCCc3ccccc32)c1	-1.94
COCCSc1ccccc1C(=O)N1CCc2ccccc21	15.1
CCOc1ccc(NC(=O)CN2CCN(CC(=O)c3ccc(OC)c(OC)c3)CC2)cc1	-84.4
N#Cc1cccc(NC(=O)COc2ccc(-n3ccnc3)cc2)c1	-67.5
N/C(=N\OC(=O)COc1ccc2ccccc2c1Br)c1cccnc1	12.9
O=C(COc1coc(CN2CCN(c3ccccc3)CC2)cc1=O)Nc1ccccc1F	-3.41
Fc1ccccc1-c1nc(NCCCN2CCOCC2)c2ccccc2n1	-45.9
CC(C)CN(CC(C)C)C(=O)COc1ccccc1C(N)=O	7.55
OCCC1CN(Cc2ccccc2-c2ccco2)CCN1Cc1ccsc1 (stereo not drawn)	-51
c1ccc(CCCc2nc(-c3ccccn3)no2)cc1	-7.53
COC(=O)c1[nH]c(C)c(/C(O)=C2\C(=O)C(=O)N(CCN(C)C)C2c2ccccc2OC)c1C (stereo not drawn)	15.3
CCOc1ccc(CC(=NCCc2ccccc2)C2=C(O)CC(C)(C)CC2=O)cc1OCC	-21.3
CSc1ncccc1C(=O)OCC(=O)N(CC(C)C)C1CCS(=O)(=O)C1 (stereo not drawn)	-0.0479
O=C(NN1C(=O)C2C3C=CC(C4CC34)C2C1=O)c1ccccc1Cl (stereo not drawn)	0.861
COc1cccc(OC)c1OCCCN1CCOCC1	4.22
COc1ccc(OC)c(N/C(N)=N/c2nc(C)cc(C)n2)c1	-50.1
COc1cccc(C(=O)NCCN2CCN(c3ccc(Cl)cc3)CC2)c1	-49.8

SMILES	hERG current change (%, negative = inhibition) at 10uM [%]
CCN(CC)CCNC(=O)Cn1nc(-c2ccccc2)c2ccccc2c1=O	-31
CN(C)C=Nc1ncc2c3ccccc3n(CCN(C)C)c2c1C#N	-15.7
CN(CCc1ccccn1)C(=S)NC(=O)c1ccco1	17.1
O=C(CCN1C(=O)C2C3CCC(C3)C2C1=O)OCC(=O)c1ccc(Br)cc1 (stereo not drawn)	-30.2
O=C(Nc1cc(Cl)ccc1-n1cncn1)c1cc(S(=O)(=O)N2CCOCC2)ccc1F	-34.7
COc1ccc(/C=C2\N=C(c3ccccc3)N(c3ccc(C(=O)O)cc3)C2=O)cc1OC	6.76
CCn1ncc([C@@H]2C[C@H]3CN(Cc4ccccc4C)C(=O)[C@]34CCCN24)c1C	17.7
CN(CCO)c1nc(N)c2c(N)nc3c(c2c1C#N)CC(=O)N3C1CCCC1	-63.5
COc1ccccc1N(CC(=O)NC1CCCC1)S(=O)(=O)c1ccc(C)cc1	-5.82
CCCCN(C)C1CCN(C(=S)Nc2cccc(OC)c2)CC1	-19.9
COc1ccc([N+](=O)[O-])cc1C(=O)NC1CCN(Cc2ccccc2)CC1.Cl.O	-55.3
Cc1ccc2nc3c(cc(C(=O)NCC4CCCO4)c(=N)n3CCCOC(C)C)c(=O)n2c1 (stereo not drawn)	-71.8
COc1cc(C(=S)N2CCCCC2)ccc1OCC(=O)Nc1ccccc1Cl	18.9
O=C(Cn1cc([N+](=O)[O-])cn1)NCc1ccccc1	20.9
O=C(N/C(=C\c1ccc(F)cc1)C(=O)N1CCOCC1)c1ccccc1	-32
Cc1ccc(S(=O)(=O)c2nc(NCCN(C)C)sc2Cl)cc1	-69.5
CCc1ccc(NC(=O)NCC2CCN(Cc3cccc(Cl)c3)CC2)cc1	-82.9
COC(=O)[C@@]1(Cc2ccc(F)cc2)[C@H]2c3cc(C(=O)N(C)C)n(CCc4ccc(OC)c(Br)c4)c3C[C@H]2CN1C(=O)c1ccccc1	-2.99
CCCC(C)C(=O)Nc1ccc(Cl)cn1 (stereo not drawn)	-7.45
O=C1NC2NC(=O)N([N+](=O)[O-])C2N1 (stereo not drawn)	14.6
Cc1ccc(-c2nc(C3CCCN(S(=O)(=O)c4ccc(C(F)(F)F)cc4)C3)no2)cc1 (stereo not drawn)	15
